Measured values: PubChem BioAssay AID1159580 (chemical genetic matrix, 2015)
Where “and” joins values, the source holds several entries; their conditions need not be identical. Equal values may be shown once. The whole screen tested about 5,500 compounds, of which about 2,000 (36%) were called active. Not shown: some 18% with an inconclusive outcome. Rule as the data show it: active = normalized growth mostly below about 0.91 (no sharp cut-off); inconclusive = no clear call, values can overlap the other calls; inactive = mostly above about 0.92. The list shows a part of the results.

Experiment: chemical genetic growth profiling, strain panel (AID 1159580);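 also: tested at 20 µM; growth read once vehicle control cultures reached saturation at 30 °C; 1 = growth at the plate median or of vehicle wells; lower values mean less growth of the strain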
Settings: S. cerevisiae deletion strains, growth OD

Measured: normalized growth

C[N+](C)(C)CCOP(=O)([O-])OP(=O)(O)OC[C@H]1OC(n2ccc(N)nc2=O)[C@H](O)[C@@H]1O (some centres not stated)
inactive: locus YAL013W, strain DEP1, hits give low values 0.99 | locus YAL021C, strain ccr4, hits give low values 1 | locus YAL026C, strain drs2, hits give low values 1 | locus YAL030W, strain snc1, hits give low values 0.991 | locus YBL061C, strain skt5, hits give low values 0.983 | locus YBR009C, strain hhf1, hits give low values 1.01 | locus YBR021W, strain FUR4, hits give low values 1.01 | locus YBR023C, strain chs3, hits give low values 0.987 | locus YBR171W, strain sec66, hits give low values 0.962 | locus YBR229C, strain ROT2, hits give low values 1 | locus YBR231C, strain swc5, hits give low values 0.976 | locus YBR279W, strain paf1, hits give low values 0.992 | locus YCL011C, strain gbp2, hits give low values 0.998 | locus YCL016C, strain dcc1, hits give low values 1.01 | locus YCL029C, strain bik1, hits give low values 0.999 | locus YCL061C, strain MRC1, hits give low values 0.972 | locus YCL069W, strain vba3, hits give low values 0.975 | locus YCR088W, strain abp1, hits give low values 0.98 | locus YDL005C, strain med2, hits give low values 0.977 | locus YDL035C, strain GPR1, hits give low values 0.993 | locus YDL040C, strain nat1, hits give low values 0.979 | locus YDL074C, strain BRE1, hits give low values 0.972 | locus YDL101C, strain DUN1, hits give low values 0.999 | locus YDL134C, strain PPH21, hits give low values 1.01 | locus YDL185W, strain tfp1, hits give low values 0.992 | locus YDL192W, strain arf1, hits give low values 1.01 | locus YDR001C, strain nth1, hits give low values 0.978 | locus YDR069C, strain doa4, hits give low values 0.976 | locus YDR101C, strain arx1, hits give low values 0.989 | locus YDR137W, strain rgp1, hits give low values 0.991 | locus YDR150W, strain NUM1, hits give low values 1 | locus YDR159W, strain sac3, hits give low values 1 | locus YDR162C, strain NBP2, hits give low values 0.981 | locus YDR195W, strain ref2 0.94 | locus YDR297W, strain sur2, hits give low values 0.989 | locus YDR318W, strain mcm21, hits give low values 1.01 | locus YDR334W, strain swr1, hits give low values 0.974 | locus YDR335W, strain msn5, hits give low values 0.991 | locus YDR388W, hits give low values 1 | locus YDR392W, strain spt3, hits give low values 1.05 | locus YDR502C, strain sam2, hits give low values 0.995 | locus YEL003W, strain gim4, hits give low values 0.986 | locus YEL037C, strain rad23, hits give low values 0.976 | locus YEL061C, strain CIN8 (second series), hits give low values 0.971 | locus YEL061C, strain CIN8, hits give low values 0.996 | locus YER015W, strain faa2, hits give low values 1 | locus YER016W, strain bim1, hits give low values 0.985 | locus YER110C, hits give low values 1 | locus YER111C, strain swi4, hits give low values 0.978 | locus YER155C, strain BEM2 (second series), hits give low values 0.98 | locus YER155C, strain BEM2, hits give low values 0.995 | locus YER167W, strain BCK2, hits give low values 1.02 | locus YFR010W, strain ubp6, hits give low values 0.974 | locus YGL078C, strain dbp3, hits give low values 0.998 | locus YGL086W, strain mad1, hits give low values 1.01 | locus YGL167C, strain pmr1, hits give low values 0.973 | locus YGL173C, strain kem1, hits give low values 0.983 | locus YGL227W, strain vid30, hits give low values 0.973 | locus YGL240W, strain doc1, hits give low values 0.969 | locus YGL248W, strain PDE1, hits give low values 1.02 | locus YGL253W, strain hxk2, hits give low values 0.993 | locus YGR078C, strain PAC10, hits give low values 0.997 | locus YGR135W, strain pre9, hits give low values 0.987 | locus YGR229C, strain SMI1, hits give low values 0.98 | locus YGR252W, strain gcn5, hits give low values 1.02 | locus YHR013C, strain ard1, hits give low values 0.969 | locus YHR027C, strain rpn1, hits give low values 0.992 | locus YHR030C, strain SLT2, hits give low values 0.998 and 1 | locus YHR079C, strain IRE1 (second series), hits give low values 1.01 | locus YHR079C, strain IRE1, hits give low values 1.01 | locus YHR094C, strain hxt1, hits give low values 0.997 | locus YHR129C, strain ARP1, hits give low values 1.01 | locus YHR142W, strain chs7, hits give low values 0.98 | locus YHR200W, strain rpn10, hits give low values 1 | locus YIL066C, strain RNR3, hits give low values 0.995 | locus YIL073C, strain SPO22, hits give low values 1.06 | locus YIL125W, strain kgd1, hits give low values 1 | locus YIR030C, strain dcg1, hits give low values 0.999 | locus YJL092W, strain hpr5, hits give low values 0.974 | locus YJL095W, strain BCK1 (second series), hits give low values 0.99 | locus YJL095W, strain BCK1, hits give low values 0.987 and 0.994 | locus YJL115W, strain asf1, hits give low values 0.977 | locus YJL129C, strain trk1, hits give low values 0.99 | locus YJL134W, strain LCB3, hits give low values 1 | locus YJL154C, strain vps35, hits give low values 0.981 | locus YJL164C, strain tpk1, hits give low values 1 | locus YJL166W, strain qcr8, hits give low values 0.963 | locus YJL168C, strain set2, hits give low values 1 | locus YJL187C, strain SWE1 (second series), hits give low values 1 | locus YJL187C, strain SWE1, hits give low values 0.993 | locus YJR043C, strain POL32, hits give low values 1.02 | locus YJR066W, strain TOR1, hits give low values 0.952
